The AC50 is the midpoint of the concentration-response curve, whichever way the signal moves.

For this test, the target named is rat CYP1A1, Cyp1a1 (gene 24296) (UniProt P00185). Put plainly: NVS_ADME_rCYP1A1: NovaScreen (NVS) CYP450-related Enzyme Activity (ADME) Assay for rat CYP1A1. As for the experimental part:
NVS_ADME_rCYP1A1 is a biochemical, single-readout assay that uses extracted gene-proteins from baculovirus-insect cells in a cell-free assay. Measurements were taken 1 hour after chemical dosing in a 96-well plate.NVS_ADME_rCYP1A1 is one of one assay component(s) measured or calculated from the NVS_ADME_rCYP1A1 assay. It is designed to make measurements of enzyme activity, a form of enzyme reporter, as detected with fluorescence intensity signals by Fluorescence technology.Data from the assay component NVS_ADME_rCYP1A1 was analyzed into 1 assay endpoint. This assay endpoint, NVS_ADME_rCYP1A1, was analyzed in the positive analysis fitting direction relative to Acetonitrile as the negative control and baseline of activity. Using a type of enzyme reporter, loss-of-signal activity can be used to understand changes in the enzymatic activity as they relate to the gene Cyp1a1. Furthermore, this assay endpoint can be referred to as a primary readout, because this assay has produced multiple assay endpoints where this one serves a enzymatic activity function. To generalize the intended target to other relatable targets, this assay endpoint is annotated to the cyp intended target family, where the subfamily is xenobiotic metabolism. […]

Inconclusive results are not listed. The source made the active and inactive calls. How the source made its calls: active means hit-call score of the fitted dose curve at least 0.9, where 1 is the maximum; inconclusive means response in the unintended direction; inactive means score below 0.9.

Sequence of rat CYP1A1, Cyp1a1 (gene 24296) (P00185 whole entry, looked up): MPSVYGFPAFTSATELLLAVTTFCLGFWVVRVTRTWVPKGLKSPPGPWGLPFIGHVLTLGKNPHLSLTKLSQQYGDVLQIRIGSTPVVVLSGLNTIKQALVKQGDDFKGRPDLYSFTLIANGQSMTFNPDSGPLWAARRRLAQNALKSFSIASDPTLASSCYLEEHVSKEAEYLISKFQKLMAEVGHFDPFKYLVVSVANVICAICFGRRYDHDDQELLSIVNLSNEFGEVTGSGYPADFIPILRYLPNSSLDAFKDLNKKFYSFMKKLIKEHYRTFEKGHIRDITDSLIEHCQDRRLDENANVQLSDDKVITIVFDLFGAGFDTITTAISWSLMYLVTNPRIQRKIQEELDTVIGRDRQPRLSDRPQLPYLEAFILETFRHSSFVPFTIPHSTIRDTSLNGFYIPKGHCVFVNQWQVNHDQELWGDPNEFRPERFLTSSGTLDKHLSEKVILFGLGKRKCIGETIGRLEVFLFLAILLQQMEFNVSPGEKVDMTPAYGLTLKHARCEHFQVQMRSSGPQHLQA

With `C=CCOC(Cn1ccnc1)c1ccc(Cl)cc1Cl` (stereo unspecified), the AC50 is 7.73 µM (active).

The values above are taken from PubChem BioAssay AID2283112 (EPA ToxCast).
